Assay results taken from ChEMBL document CHEMBL2218924, “A broad activity screen in support of a chemogenomic map for kinase signalling research and drug discovery” (Biochem J, 2013).

The molecules below were run against T1, Tyrosine-protein kinase ZAP-70 (Homo sapiens) (UniProt P43403). Details: at 10 µM.
T1 sequence (whole entry): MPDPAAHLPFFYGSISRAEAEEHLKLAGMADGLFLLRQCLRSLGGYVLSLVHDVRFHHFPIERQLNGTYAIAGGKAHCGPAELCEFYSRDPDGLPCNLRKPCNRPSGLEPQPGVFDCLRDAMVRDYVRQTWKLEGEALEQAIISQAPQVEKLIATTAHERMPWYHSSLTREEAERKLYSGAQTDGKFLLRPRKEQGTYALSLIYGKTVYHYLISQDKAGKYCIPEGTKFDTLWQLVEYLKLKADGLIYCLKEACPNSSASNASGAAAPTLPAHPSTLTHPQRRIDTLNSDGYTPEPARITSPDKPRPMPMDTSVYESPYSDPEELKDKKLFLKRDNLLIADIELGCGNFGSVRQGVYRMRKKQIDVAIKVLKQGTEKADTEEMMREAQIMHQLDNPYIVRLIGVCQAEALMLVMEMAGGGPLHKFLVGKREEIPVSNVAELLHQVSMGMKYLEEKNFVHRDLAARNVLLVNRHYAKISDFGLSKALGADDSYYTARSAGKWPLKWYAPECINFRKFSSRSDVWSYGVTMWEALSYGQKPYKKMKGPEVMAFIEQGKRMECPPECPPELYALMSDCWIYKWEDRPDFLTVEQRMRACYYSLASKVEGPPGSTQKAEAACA
`COc1ccc(CNc2nc(N(CCO)CCO)nc3c2ncn3C(C)C)cc1` showed a residual activity of 88%.
Work on `CC(C)(C)n1nc(Cc2cccc3ccccc23)c2c(N)ncnc21` yielded a residual activity of 110%.
`O=C(Nc1cccc(Nc2cc(Nc3cccc(C(F)(F)F)c3)ncn2)c1)C1CC1` showed a residual activity of 101%.
In the case of `NC(=O)c1ccc(-c2nc(-c3ccc4c(c3)OCCO4)c(-c3ccccn3)[nH]2)cc1`, the residual activity is reported as 86%.
Work on `COc1cc2ncnc(Nc3ccc(Oc4ccccc4)cc3)c2cc1OC` yielded a residual activity of 114%.
In the case of `CC(C)[C@H](CO)Nc1nc(Nc2cc(N)cc(Cl)c2)c2ncn(C(C)C)c2n1`, the residual activity is reported as 98%.
For `Nc1ncnc2c1c(-c1ccc(Oc3ccccc3)cc1)cn2C1CCCC1`, the residual activity was 99%.
`NC(=O)c1ccc2[nH]c(-c3ccc(Oc4ccc(Cl)cc4)cc3)nc2c1` was tested, and the residual activity was 96%.
Molecule `O=C1Cc2c([nH]c3ccc([N+](=O)[O-])cc23)-c2ccccc2N1` has a residual activity of 105%.
With `COc1cc2ncnc(Nc3ccc(O)c(Br)c3)c2cc1OC` the residual activity was 105%.
With `COc1cc2nccc(Oc3ccc(NC(=O)Nc4cc(C)on4)c(Cl)c3)c2cc1OC` the residual activity was 107%.
Work on `CC[n+]1c(/C=C/N(C)c2ccccc2)n(-c2ccccc2)c2ccc(-c3nc4ccccc4s3)cc21` yielded a residual activity of 130%.
`Cn1nc2c3c(cccc31)C(=O)c1ccccc1-2` showed a residual activity of 85%.
In the case of `O=c1cc(-c2cccc3c2Sc2ccccc2S3)oc(N2CCOCC2)c1`, the residual activity is reported as 85%.
`CNc1cc2c(Nc3cccc(Br)c3)ncnc2cn1` showed a residual activity of 108%.
`CC(C)c1nn(-c2c(Cl)cccc2Cl)c2nc(Cc3ccc(OCCO)cc3)[nH]c(=O)c12` showed a residual activity of 84%.
In the case of `O=C(Nc1cccc(Nc2nccc(Nc3cccc(C(F)(F)F)c3)n2)c1)C1CC1`, the residual activity is reported as 116%.
Molecule `Nc1n[nH]c2nnc(-c3c(-c4ccccc4)nn4ccccc34)cc12` has a residual activity of 81%.
`CCN(CC)CCNC(=O)c1c(C)[nH]c(/C=C2\C(=O)Nc3ccc(Cl)cc32)c1C` gave a residual activity of 77%.
For `CC#CC(=O)Nc1cc2c(Nc3ccc(F)c(Cl)c3)ncnc2cn1`, the residual activity was 100%.
Work on `COc1ccc(C(=O)Nc2sc3c(c2C(N)=O)CCCC3)cc1OC` yielded a residual activity of 114%.
In the case of `COc1cccc(-c2cc(=O)c3ccccc3o2)c1N`, the residual activity is reported as 120%.
In the case of `O=C(c1cc2cc(O)ccc2[nH]1)c1cc2cc(O)ccc2[nH]1`, the residual activity is reported as 109%.
For `COc1cc2ncnc(Nc3ccc(NC(=O)c4ccccc4)cc3)c2cc1OC`, the residual activity was 104%.
For `Oc1c2ccccc2c2c3c(cccc13)N=N2`, the residual activity was 98%.
In the case of `Ic1cccc(CSc2nnc(-c3ccncc3)o2)c1`, the residual activity is reported as 102%.
In the case of `Cc1ccc(NC2=CC(=O)c3sc(C)nc3C2=O)cc1`, the residual activity is reported as 96%.
For `N#Cc1cnc2cnc(NCc3cccnc3)cc2c1Nc1ccc(F)c(Cl)c1`, the residual activity was 38%.
`CCN(CC)CCCCN1c2ccccc2Oc2ccc(Cl)cc21` showed a residual activity of 124%.
In the case of `COc1ccc(-c2cnc3c(-c4ccsc4)cnn3c2)cc1`, the residual activity is reported as 128%.
Work on `Nc1ccc2ncnc(NCCc3ccc(Oc4ccccc4)cc3)c2c1` yielded a residual activity of 108%.
Work on `COc1ccc(S(=O)(=O)N(CCO)c2ccccc2CN(C)C/C=C/c2ccc(Cl)cc2)cc1` yielded a residual activity of 97%.
`O=C1NC(=O)c2c1c1c3ccccc3[nH]c1c1[nH]c3cc(Br)ccc3c21` was tested, and the residual activity was 90%.
In the case of `O=C(CCCc1ccc(-c2ccccc2F)cc1)Nc1ccc(O)cc1`, the residual activity is reported as 109%.
`Nc1ncnc2[nH]nc(Nc3ccc(F)cc3)c12` was tested, and the residual activity was 98%.
